Compounds with a hit are over-represented: about 1.7% of the library has one in this group of screens.
GSTO1 inh – counter-screen for RBBP9 inhibitors: inhibitors of human GSTO1. P78417. recombinant GSTO1, activity-based probe fluorescence polarization. inhibition, % at 5.96 µM. 300,000 tested, 1.1% active. AID 1974;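 active = inhibition above the campaign mean inhibition plus 3 SD, cut at about 35% in these data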;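 note: 0% = GSTO1-1 with DMSO and 100% = wells lacking GSTO1-1 enzyme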
Target sequence (P78417 whole entry, looked up): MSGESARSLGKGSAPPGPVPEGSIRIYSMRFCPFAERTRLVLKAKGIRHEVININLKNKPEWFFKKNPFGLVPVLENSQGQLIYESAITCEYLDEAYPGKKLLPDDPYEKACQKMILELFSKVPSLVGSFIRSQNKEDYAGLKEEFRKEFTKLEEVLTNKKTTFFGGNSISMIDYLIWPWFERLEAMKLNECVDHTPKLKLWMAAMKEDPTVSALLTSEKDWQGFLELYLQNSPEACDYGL
PAD4 inh – blocks human protein arginine deiminase 4; AID 485272; 330,000 tested, 0.41% active; Q9UM07; inhibition, % at 6.36 µM; recombinant PAD4, RCA probe fluorescence polarization;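 active = percent inhibition above a cutoff equal to the mean of all tested compounds plus 3 SD, cut at about 15% in these data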;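 note: 0% = PAD4 with RCA probe and DMSO and 100% = probe without PAD4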
Fam108B inh – Fam108B inhibition, counter-screen for RBBP9 inhibitors. 300,000 tested, 0.33% active. recombinant Fam108B, FP-Rh probe fluorescence polarization. inhibition, % at 9.51 µM;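 active = inhibition above the screen mean inhibition plus 3 SD, computed separately per campaign, cut at about 18% in these data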;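 note: inhibitors lower polarization as less probe binds the enzyme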
PME-1 primary – blocks human protein phosphatase methylesterase 1; inhibition, % at 5.9 µM; 320,000 tested, 0.53% active; recombinant PME-1, FP-Rh probe fluorescence polarization; Q9Y570;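 active = inhibition above the campaign mean of all compounds plus 3 SD, cut at about 26% in these data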;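 note: competitive labeling of PME-1 active site by serine hydrolase directed probe; 0% = PME-1 with DMSO and 100% = wells lacking PME-1 enzyme; inhibitors block probe labeling so polarization falls and inhibition rises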
Target sequence (Q9Y570 whole entry, looked up): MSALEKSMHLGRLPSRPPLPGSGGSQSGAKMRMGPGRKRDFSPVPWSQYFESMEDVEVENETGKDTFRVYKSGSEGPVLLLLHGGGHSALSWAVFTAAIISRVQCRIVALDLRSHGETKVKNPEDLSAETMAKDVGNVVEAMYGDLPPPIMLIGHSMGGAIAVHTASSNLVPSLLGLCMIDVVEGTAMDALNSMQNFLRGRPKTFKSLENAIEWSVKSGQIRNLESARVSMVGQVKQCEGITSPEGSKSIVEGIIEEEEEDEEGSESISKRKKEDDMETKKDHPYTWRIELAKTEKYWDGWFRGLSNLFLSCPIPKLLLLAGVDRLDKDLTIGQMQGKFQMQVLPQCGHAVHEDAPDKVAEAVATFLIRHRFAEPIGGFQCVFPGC
LYPLA2 inh – blocks human lysophospholipase 2, a PME1 counter-screen; recombinant LYPLA2, FP-Rh probe fluorescence polarization; inhibition, % at 5.9 µM; 320,000 tested, 0.38% active; AID 2177;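 active = inhibition above the screen-wide mean plus 3 SD, limit set per campaign, cut at about 26% in these data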;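 note: 0% = LYPLA2 with DMSO and 100% = wells lacking LYPLA2 enzyme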
LYPLA1 inh – blocks human lysophospholipase 1, a PME1 counter-screen | 320,000 tested, 0.16% active | inhibition, % at 5.9 µM | recombinant LYPLA1, FP-Rh probe fluorescence polarization | O75608;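 active = inhibition above the mean of all tested compounds plus 3 SD, set per campaign, cut at about 14% in these data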;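 note: inhibitors block serine hydrolase probe labeling of LYPLA1 so polarization falls; 0% = enzyme with DMSO and 100% = wells lacking LYPLA1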
Starred values were filed as active, the others as inactive; . = not tested or not shown.

SMILES | GSTO1 inh | PAD4 inh | Fam108B inh | PME-1 primary | LYPLA2 inh | LYPLA1 inh
COc1ccc(/C(C)=N/NC(=S)NCCc2ccccc2)c(O)c1 | -29 | 4 | 3 | 25 | -2 | -12
CC(C)(C)OC(=O)NCCCC1=CC2=CC(=O)C(C)(OC(=O)C3CCCC3)C(=O)C2=CO1 (centres undefined) | 13 | 26* | 1 | 9 | 9 | 13
O=S(=O)(NCCc1ccccc1F)c1cccc(S(=O)(=O)N2CCOCC2)c1 | 43* | 5 | -2 | 3 | 5 | 3
COC(=O)c1sccc1NC(=O)c1cccc(OC)c1 | 9 | -3 | -2 | 1 | -4 | -6
CS(=O)(=O)N1CCN=C1SCc1ccc(Br)cc1 | 0 | 1 | -1 | -6 | 8 | -1
Cc1cccc(C(=O)Oc2ccc(/C=N/O)cc2)c1 | 13 | 4 | 2 | -2 | 3 | -2
CCOc1cc(CN2CCSCC2)ccc1O | 18 | 2 | 0 | -3 | 6 | 3
CCCSc1nnc(NC(=O)c2ccco2)s1 | -10 | -3 | 2 | 0 | -7 | -2
O=C(CCl)c1ccc2c(c1)CCN2C(=O)C1CC1 | 57* | -3 | -3 | 0 | 1 | 2
O=C(Cc1ccccc1)NCC(=O)Nc1ccccc1Br | 1 | 1 | 4 | 6 | -1 | -3
COc1cc(C2Nc3cccc4cccc(c34)N2)ccc1O | 31 | -5 | 11 | 27* | -15 | -19
CC(=O)c1cccc(NC(=O)CSc2n[nH]c(=O)n2C2CC2)c1 | . | 1 | . | . | . | .
O=C(OCCN(C1=NS(=O)(=O)c2ccccc21)c1ccc(Cl)cc1)c1ccco1 | 0 | -3 | 1 | 27* | -3 | -4
COc1ccc(-c2cnnc(N/N=C/c3ccc(O)cc3)n2)cc1 | 5 | -3 | 2 | 7 | -7 | -8
Cc1ccc(C)c(S(=O)(=O)N/N=C2/CCCc3ccccc32)c1 | 4 | 0 | -1 | 9 | 10 | 1
C/C(CC(=O)Nc1ccc([N+](=O)[O-])cc1)=N\NC(=O)c1ccccc1[N+](=O)[O-] | 4 | -2 | -1 | 2 | 3 | 2
O=[N+]([O-])c1cccc(N/N=C/c2cc([N+](=O)[O-])ccc2O)c1 | 14 | 1 | 1 | 5 | -5 | 2
C1=CC2c3ccccc3NC(c3ccncc3)C2C1 (centres undefined) | 47* | -9 | 13 | 11 | 9 | -2
O=C(CCl)Nc1ccc(Oc2cnc3ccccc3n2)cc1 | 86* | 1 | 0 | 8 | 5 | 1
Cc1cccc(NC(=S)NCc2cccn2C)c1 | 37* | 2 | 5 | -3 | 0 | 1
CCc1nnc(NC(=O)c2sc3nc4cc(C)ccc4cc3c2N)s1 | -5 | -6 | 9 | 32* | -6 | 1
O=C(c1cc(COc2ccc(F)cc2Cl)on1)N1CCCC(OCc2cccnc2)C1 (centres undefined) | 6 | 1 | 1 | -2 | 3 | -2
O=C(O)c1cc(O)c2c(c1)[C@H]([C@H]1c3cc(C(=O)O)cc(O)c3C(=O)c3c(O[C@@H]4O[C@H](CO)[C@@H](O)[C@H](O)[C@H]4O)cccc31)c1cccc(OC3O[C@H](CO)[C@@H](O)[C@H](O)[C@H]3O)c1C2=O (some centres undefined) | 72* | -51 | 97* | 71* | 75* | 10
Nc1ccc2c(c1)-c1ccccc1S(=O)(=O)N2 | 37* | 6 | 3 | -3 | 6 | -4
CCCCn1c(SCC(N)=O)nc2c(sc3ccccc32)c1=O | 50* | 2 | -3 | -2 | -7 | -5
SMILES | GSTO1 inh | PAD4 inh | Fam108B inh | PME-1 primary | LYPLA2 inh | LYPLA1 inh
CC(C)c1onc(C(=O)NCc2ccccc2)c1[N+](=O)[O-] | 37* | -2 | 0 | 0 | -7 | -5
COc1ccc(/C=C/c2c(-c3ccc(OC)cc3)oc3cccnc23)cc1 | 1 | 0 | 1 | 27* | 0 | -3
Cc1cccc(Nc2nc(N)nc(CCl)n2)c1C | 65* | 3 | -1 | -1 | -4 | -1
N#CC1=C(N)C(C#N)(C#N)C(c2cccnc2)C2CC(c3ccccc3)CC=C12 (centres undefined) | 4 | -4 | 2 | 54* | 6 | -3
CCCCC1=CC2=CC(=O)C(C)(O)C(=O)C2=CO1 (centres undefined) | 25 | -5 | 4 | 6 | 8 | 2
Cc1ccc(OC(C)C(=O)N=Nc2c(O)[nH]c3ccc([N+](=O)[O-])cc23)cc1 (centres undefined) | 36* | -4 | 7 | 5 | 4 | 0
Nc1c(C(=O)Nc2ccccc2F)sc2nc(-c3ccco3)ccc12 | -4 | -11 | 3 | 37* | -11 | -10
O=C(COc1ccc(S(=O)(=O)N2CCc3ccccc32)cc1Cl)NCc1ccccn1 | -10 | -5 | 0 | 12 | 0 | -2
Cc1cc(C)c(C)c(OC(=O)c2sc(Cl)nc2C)c1 | 36* | 0 | 4 | -5 | 5 | 6
COc1ccc(C(=O)c2oc3ccc(OC)cc3c2N)cc1 | -4 | -4 | 9 | 33* | 4 | 4
Oc1ccccc1-c1ccn[nH]1 | . | -4 | . | . | . | .
COc1ccc(OC)c(NC(=O)NCc2cccnc2)c1 | 5 | 3 | 4 | -3 | 12 | 2
CCOc1ccc(C(=O)NC(C)CCc2ccccc2)cc1 (centres undefined) | -1 | -1 | -1 | 39* | -5 | -3
COc1ccc(NC(=O)Nc2ccccc2C(N)=O)cc1 | -5 | -6 | 2 | -1 | 0 | -2
COc1ccc(-c2ncn(CCC#N)c2[N+](=O)[O-])cc1 | 5 | -4 | 1 | 1 | 3 | -1
COc1ccc(/C=C2\SC(=O)N(CCCC(=O)Nc3cc(Cl)ccc3C(=O)O)C2=O)cc1 | . | -2 | . | . | . | .
O=C(O)c1[nH]c2ccccc2c1C(c1cc(Cl)cc([N+](=O)[O-])c1O)c1c(C(=O)O)[nH]c2ccccc12 | 74* | 2 | 13 | 0 | -2 | -4
CCOC(=O)N1CCN(CCC(=O)Nc2ccc(C)cc2)CC1 | -6 | -1 | 1 | -4 | -5 | 0
COc1ccc(C(=O)CSc2nnc(-c3ccc(C)cc3)o2)cc1 | 13 | 2 | -3 | 1 | -1 | -3
O=C1C(=O)N(CCS(=O)(=O)c2ccccc2)c2ccc(F)cc21 | 36* | -6 | -1 | -2 | 9 | 2
O=C(Nc1ccc(N2CCOCC2)cc1)Nc1ccc(Cl)c(Cl)c1 | 1 | -6 | 14 | 28* | 5 | -7
O=C1NC(c2ccccc2Cl)Nc2ccccc21 (centres undefined) | 4 | 3 | 6 | -2 | 2 | -1
